Shown are actives, neighbours in structure and some others; about 17% of the full set was active somewhere.
TDP1 cell noCPT = qHTS for Inhibitors of human tyrosyl-DNA phosphodiesterase 1 (TDP1): qHTS in cells in absence of CPT; DT40 Tdp1-/- hTDP1 cells, no CPT, ATP luminescence, 48 h; Potency, µM (titrated, usually from 46.2 µM), hits mostly inhibitors; actives 15% (n = 420,000); further: nearly all actives have a fitted effect of over 55% in size
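Camptothecin absent (DMSO only). Human TDP1-complemented DT40 knockout cells, 400 cells/well, 37 °C for minimum 48 hr; ATP measured via CellTiter-Glo, 30 min dark incubation, luminescence.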
TDP1 cell CPT = growth inhibition of DT40 Tdp1-/-;hTDP1 cells with camptothecin (screen for TDP1 inhibitors). AID 686979. Potency, µM (titrated, usually from 46.2 µM), hits mostly inhibitors. actives 12% (n = 420,000). chicken DT40 Tdp1-/-;hTDP1 cells + 20 nM CPT, ATP luminescence, 48 h; further: nearly all actives have a fitted effect of over 55% in size
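Chicken DT40 Tdp1-/- cells complemented with human TDP1, 400 cells/well, exposed to compounds plus 20 nM camptothecin for at least 48 h at 37 C; viability read as ATP content by CellTiter-Glo luminescence.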
ATXN viability = viability counter-screen for ATXN expression inhibitors. actives 0.49% (n = 400,000). S2 cells (HEK-293 line with an ATXN2-luciferase reporter) viability, CellTiter-Fluor protease fluorescence, 24 h. Potency, µM (top dose mostly 56.7 µM), actives largely listed as cytotoxic; further: nearly all actives have a fitted effect of over 40% in size
ATXN2 expr inh = ATXN2 expression inhibition | HEK-293 ATXN2-luciferase reporter, luminescence, 24 h | Potency, µM (doses to about 57 µM), actives largely listed as inhibitors | actives 0.72% (n = 360,000) | AID 1745845; further: nearly all actives have a fitted effect of over 55% in size
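ATXN2-luciferase reporter cells (luciferase flanked by upstream and downstream ATXN2 gene portions) were treated 24 h at 37 °C with compounds at up to 57 uM. SteadyGlo luminescence gave expression; GF-AFC fluorescence gave viability.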
HepG2 tox = counter-screen for TGF-b inhibitors: cytotoxicity in HepG2 cells; HepG2 CAGA-GFP viability, ATP luminescence, 18 h; Potency, µM (titrated, usually from 46.1 µM), most hits filed as cytotoxic; actives 0.76% (n = 410,000); AID 588856
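CellTiter-Glo luminescence gave cytotoxicity after 18 hours at 37 degrees C. The cells were HepG2 CAGA-GFP in 1% FBS DMEM, stimulated with 500 pg/mL TGF-beta after compound addition. %Activity was normalised to no-cell wells (complete cell-killing) and DMSO (no toxicity), and curves were fitted and classified.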
TGFb inhibitor = blocks TGF-b signaling. HepG2 CAGA-GFP TGF-b/SMAD3 reporter, GFP fluorescence, 18 h; TGF-beta stimulated, 500 pg/mL final. Potency, µM (doses to about 46.1 µM), most hits filed as inhibitors. actives 1.2% (n = 410,000); further: nearly all actives have a fitted effect of over 65% in size
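HEPG2 CAGA-GFP reporter cells (1000/well, DMEM with 1% FBS) received compounds, then recombinant TGF-beta at 500 pg/mL final for 18 hours at 37 degrees C. Per-cell GFP summed per well was normalised to unstimulated and stimulated DMSO controls before curve fitting.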
Numbers stand for hits. The call rests on the fitted dose curve; in most records, active means well fitted curve in the direction sought with a large enough effect; inconclusive means small, poorly fitted or top-dose-only effect, or another doubt; inactive means no such curve, though single readings can be large; an effect the other way counts as inactive or inconclusive.

`Cc1[nH]c2ccccc2c1C(c1ccncc1)N1CCCCC1` (stereo not given) gave TDP1 cell noCPT 16µM, TDP1 cell CPT 13µM, ATXN viability inactive, ATXN2 expr inh inactive, HepG2 tox inactive and TGFb inhibitor inactive.
For Cc1[nH]c2ccccc2c1CCN(Cc1cccnc1)C(=S)Nc1ccc(F)cc1 the results were TDP1 cell noCPT 16µM, TDP1 cell CPT 16µM, ATXN viability inconclusive, ATXN2 expr inh inactive, HepG2 tox inactive and TGFb inhibitor inactive.
For CCC(c1nnnn1CS(=O)(=O)c1ccc(C)cc1)N1CCC(C(N)=O)CC1 (stereo not given) the results were TDP1 cell noCPT inactive, TDP1 cell CPT inactive, ATXN viability inactive, ATXN2 expr inh inactive, HepG2 tox inactive and TGFb inhibitor inactive.
For COc1ccccc1[C@H]1C(c2ccc(F)cc2)=NN(c2ccccc2)[C@@H]1CO the results were TDP1 cell noCPT inconclusive, TDP1 cell CPT 18.4µM, ATXN2 expr inh inactive, HepG2 tox inactive and TGFb inhibitor inconclusive.
For Cn1c(=O)c(-c2ccccc2)nc2cnc(Nc3ccccc3)nc21 the results were TDP1 cell noCPT inactive and TDP1 cell CPT inactive.
For CC[N+](C)(C(=O)O)/C(=C\c1ccccc1)c1ccnc2ccccc12 (stereo not given) the results were TDP1 cell noCPT inconclusive, TDP1 cell CPT inconclusive, HepG2 tox inactive and TGFb inhibitor inactive.
For Cc1ccc(NC(=O)CSc2nc3c(c(=O)[nH]2)CN(Cc2ccc(F)cc2)CC3)cc1C the results were TDP1 cell noCPT inconclusive, TDP1 cell CPT inconclusive, ATXN viability inconclusive, ATXN2 expr inh inactive, HepG2 tox inactive and TGFb inhibitor inconclusive.
For Cc1c(NC(=O)c2cc(-n3cnnc3)ccc2Cl)cccc1-c1nc2ccccc2s1 the results were TDP1 cell noCPT inconclusive, TDP1 cell CPT inactive, ATXN viability inactive, ATXN2 expr inh inactive, HepG2 tox inactive and TGFb inhibitor inconclusive.
O=C1CCC(C(=O)OCC(=O)c2ccccc2)N1 (stereo not given) was read as TDP1 cell noCPT inactive, TDP1 cell CPT inconclusive, ATXN viability inactive, ATXN2 expr inh inactive, HepG2 tox inactive and TGFb inhibitor inconclusive.
`CCC(=O)N1CCC(C)(C(=O)Nc2ccc(OC)c(OC)c2)C1` (stereo not given) gave TDP1 cell noCPT inactive, TDP1 cell CPT inactive, ATXN viability inactive, ATXN2 expr inh inactive, HepG2 tox inactive and TGFb inhibitor inactive.
C=CCn1c(SCC(=O)NCc2ccco2)nnc1-c1ccc2ccccc2n1 was read as TDP1 cell noCPT 18.4µM, TDP1 cell CPT inconclusive, ATXN viability inactive, ATXN2 expr inh inactive, HepG2 tox inactive and TGFb inhibitor inconclusive.
Screening CCOc1ccc(-c2nonc2NC(=O)COc2c(C)cc(C)cc2C)cc1OCC returned TDP1 cell noCPT inactive, TDP1 cell CPT inconclusive, ATXN viability inactive, ATXN2 expr inh inconclusive, HepG2 tox inactive and TGFb inhibitor inconclusive.
Cc1ccc(C2(CCN)CCOC(C(C)C)C2)cc1 (stereo not given) was read as TDP1 cell noCPT inconclusive, TDP1 cell CPT 23.1µM, ATXN viability inactive, ATXN2 expr inh inactive, HepG2 tox inactive and TGFb inhibitor inactive.
Screening OC(c1ccc2c(c1)CN(Cc1cccn1-c1ncccn1)CCO2)C1CCCCC1 (stereo not given) returned TDP1 cell noCPT inactive, TDP1 cell CPT inactive and ATXN viability inactive.
For O=C(O)c1cnc(-c2ccccc2)nc1C(F)(F)F the results were TDP1 cell noCPT inactive, TDP1 cell CPT inactive, ATXN viability inactive, ATXN2 expr inh inactive, HepG2 tox inactive and TGFb inhibitor inactive.
`CCC(=O)NC(=S)Nc1ccc(NC(=O)COc2ccc(Cl)c(C)c2)cc1` gave TDP1 cell noCPT 16µM, TDP1 cell CPT 13µM, ATXN viability inactive, ATXN2 expr inh inactive, HepG2 tox inactive and TGFb inhibitor inconclusive.
Screening CC(=O)Nc1cccc(-c2cnc(N)c(C(=O)c3cccnc3)n2)c1 returned TDP1 cell noCPT 10µM, TDP1 cell CPT 8.2µM, ATXN viability inconclusive, ATXN2 expr inh inconclusive, HepG2 tox inactive and TGFb inhibitor 10µM.
Screening O=C(CCCl)Nc1cccc2cccnc12 returned HepG2 tox inactive and TGFb inhibitor 7.1µM.
`C[C@@]12CCC(=O)C=C1CC[C@H]1[C@H]3CC[C@](O)(C(=O)CO)[C@]3(C)CC(=O)[C@@H]12` gave ATXN viability inactive.
`Cc1ccc(C(=O)N2c3nc(-c4ccco4)nn3C3(CCCCC3)[C@@H]3CCCC[C@@H]32)cc1` gave TDP1 cell noCPT 14.6µM, TDP1 cell CPT 16.4µM, HepG2 tox inactive and TGFb inhibitor inactive.
`CC(=O)c1c(C)n(-c2cccc(Cl)c2)c2ccc(OC(=O)c3ccccc3)cc12` gave TDP1 cell noCPT 29µM, TDP1 cell CPT inconclusive, ATXN viability inactive, ATXN2 expr inh inactive, HepG2 tox inactive and TGFb inhibitor inactive.
`CC(C)CN(C)c1ccc(/C=C2\C=Cc3ccccc32)cc1` gave TDP1 cell noCPT 2.51µM, TDP1 cell CPT 2.82µM, HepG2 tox inactive and TGFb inhibitor inactive.
Screening CCN(CC)CC(=O)Nc1ccccc1SCC(=O)Nc1ccsc1C(=O)OC returned TDP1 cell noCPT inconclusive, TDP1 cell CPT inconclusive, ATXN viability inactive, ATXN2 expr inh inactive, HepG2 tox inactive and TGFb inhibitor inactive.
Screening Cc1ccc(CCNC(=O)c2c(C)oc3nc(C)nc(N4CCOCC4)c23)cc1 returned TDP1 cell noCPT inconclusive, TDP1 cell CPT inconclusive, HepG2 tox inactive and TGFb inhibitor inactive.
Screening Cc1ccc(-n2c(SCC(=O)N3CCCc4ccccc43)nc3c([nH]c4ccccc43)c2=O)cc1 returned TDP1 cell noCPT inactive, TDP1 cell CPT inactive, HepG2 tox inactive and TGFb inhibitor inactive.
For Cc1ccc(S(=O)(=O)NCCNc2ccc([N+](=O)[O-])cc2C(F)(F)F)cc1 the results were TDP1 cell noCPT inconclusive, TDP1 cell CPT inconclusive, ATXN viability inactive, ATXN2 expr inh inactive, HepG2 tox inactive and TGFb inhibitor inconclusive.
CC1(C)SC(=S)N(/N=C/c2ccc(O)cc2)C1N(O)C(=O)Nc1ccc([N+](=O)[O-])cc1 (stereo not given) was read as TDP1 cell noCPT inconclusive, TDP1 cell CPT 23µM, ATXN viability inconclusive, ATXN2 expr inh inactive, HepG2 tox inactive and TGFb inhibitor inconclusive.
